Laboratory results: PubChem BioAssay (NCATS)
Inconclusive results are not listed. Values without a mark were called inactive. The source made the active and inactive calls. Calls come from the whole dose curve; as a rule, active = well fitted cell-killing curve with a large enough effect; inconclusive = small, poorly fitted or top-dose-only effect, or effect the other way; inactive = flat fitted curve, though single readings scatter.

What follows are compounds tested on CAOV3 (assay: Primary qHTS to identify gynecologic anti-cancer compounds using libraries of approved drugs and bioactive compounds (AID 1345084; note: nearly all actives have a fitted effect of over 55% in size)). Details: Gynecologic cancer cell panel viability, ATPlite luminescence, 48 h; series mostly up to 57.5 µM; activity change, negative = cytotoxicity: at the top concentration.
Description: National Center for Advancing Translational Sciences [NCATS] Assay Overview: Chemotherapeutic drug responses vary from cancer to cancer and from patient to patient. These variations could be caused by a number of factors including patient genomic background, tumor mutations, tumor heterogeneity, and aspects of drug treatment. Chemotherapeutic drug resistance is also a common issue and can lead to ineffective treatment and patient death. Here we have profiled the cell killing effects of thousands of compounds to characterize the responses in three gynecological cancers, identify cancer-selective compounds, and understand the diversity of responses to these compounds from pan-cancer suppressors to single cell line selective compounds. In this assay, we screened a 7,914 compound drug library that included approved drug and bioactive compounds in six ovarian, three cervical, and […] placental cancer cell lines using the ATPlite assay for cell viability. […] The cervical cancer cell lines included HeLa, Ca Ski, and C-33 A. The placental cancer cell lines included JEG-3. HEK 293T cells were used as the control cell line to determine the selectivity index. ATPlite is a luminescence based assay reliant on the conversion of a luciferase substrate to light in the presence of ATP. As a cytotoxic compound will suppress growth and decrease the number of cells, the concentration of ATP will decrease, and less light signal will be detected in the well.
Assay Protocol Summary: 1,000 cells in 4 uL of media were dispensed into white, solid bottom 1536-well plates using a Multidrop Combi (Thermo Scientific). The Assay plates were incubated for 16 hours at 37 C with 5% CO2 in assay plates, followed by the addition of 23 nL of DMSO or drug dissolved in DMSO. Each compound was assayed in five concentrations (0.092, 0.46, 2.3, 11.5, and 57.5 uM), using the automated Wako 1536 Pin Tool workstation and incubated at 37 C with 5% CO2 48 hours. 4 uL of ATPlite, the ATP monitoring reagent, was then added to the each well of the assay plates using the Multidrop Combi reagent dispenser followed by incubation for 15 minutes at room temperature. The resulting luminescence was measured using the ViewLux plate reader.
% is set by controls: 0 for no effect and ±100 for the full control effect.

Row | Compound | activity change, negative = cytotoxicity | outcome
1 | O=C(Nc1ccc(Br)cc1)c1cc(Br)cc(Br)c1O | -18% | –
2 | COc1ccc2c3c1O[C@H]1[C@H](O)CC[C@H]4[C@@H](C2)N(C)CC[C@@]341 | 26.3% [at 116 µM] | –
3 | COC1CC(=C(c2cccs2)c2cccs2)C[N+](C)(C)C1 (stereo not given) | -4.22% | –
4 | NC1=NC(=O)C(c2ccccc2)O1 (stereo not given) | 3.01% | –
5 | O=C1OC(CCN2CCCCC2)OC1(c1ccccc1)c1ccccc1 (stereo not given) | 4.76% | –
6 | C=CCC1(C(C)CC)C(=O)NC(=O)NC1=O (stereo not given) | 1.54% | –
7 | Nc1nc(N)nc(NC2CC2)n1 | -2.96% | –
8 | C[C@@H](N)[C@@H](O)c1ccccc1 | -5.79% | –
9 | COP(=S)(OC)Oc1ccc(SC)c(C)c1 | 0.228% | –
10 | COc1cc(CCN)cc(OC)c1OC | 7.83% [at 116 µM] | –
11 | COP(=S)(OC)Oc1cc(Cl)c(Cl)cc1Cl | 5.22% | –
12 | CC(C(=O)c1ccccc1)N(C)C (stereo not given) | -7.2% | –
13 | NNc1ccccc1 | 25.9% | –
14 | C#CC(O)(C=CCl)CC (stereo not given) | 15.2% | –
15 | CCN[C@H](C)Cc1cccc(C(F)(F)F)c1 | 3.15% [at 116 µM] | –
16 | CC(C)c1cccc(C(C)C)c1O | -12.6% | –
17 | COc1c2c(cc3c1OCO3)CCN(C)C2 | -0.757% | –
18 | O=c1c(C2CC(c3ccc(-c4ccc(Br)cc4)cc3)Cc3ccccc32)c(O)sc2ccccc12 (stereo not given) | -12% | –
19 | C#C[C@]1(O)CC[C@H]2[C@@H]3CCC4=CC(=O)CC[C@]4(C)[C@H]3CC[C@@]21C | -5.61% | –
20 | CC(C)N(CCC(C(N)=O)(c1ccccc1)c1ccccn1)C(C)C (stereo not given) | – | inactive

Row | Compound | activity change, negative = cytotoxicity | outcome
21 | COP(=S)(OC)SCN1C(=O)c2ccccc2C1=O | -4.56% | –
22 | C[C@]12CC[C@H]3[C@@H](CCC4=CC(=O)CC[C@@H]43)[C@@H]1CC[C@@H]2OC(=O)CCc1ccco1 | 3.19% | –
23 | CC(C)c1c(CN(C)C(C)Cc2ccccc2)n(C)n(-c2ccccc2)c1=O (stereo not given) | -2.06% | –
24 | ClCCN1CCCC1 | -5.59% | –
25 | CCN(CCO)CCn1c(Cc2ccccc2)nc2c1c(=O)n(C)c(=O)n2C | -24% | –
26 | Clc1cccc(SC2CCNCC2)n1 | -11.5% | –
27 | CC(Cc1ccccc1)NCCn1cnc2c1c(=O)n(C)c(=O)n2C (stereo not given) | -1.41% [at 116 µM] | –
28 | CN1CC[C@]23c4c5ccc(O)c4O[C@H]2[C@@H](O)CC[C@H]3[C@H]1C5 | -7.67% [at 116 µM] | –
29 | CCOP(=S)(OCC)Oc1ccc2c(C)c(Cl)c(=O)oc2c1 | -4.67% | –
30 | CC(C)(N)Cc1ccccc1Cl | 6.19% | –
31 | O=C1OC(c2ccc(O)c(S(=O)(=O)O)c2)(c2ccc(O)c(S(=O)(=O)O)c2)c2c(Br)c(Br)c(Br)c(Br)c21 | 8.3% | –
32 | CN1C(=O)CCS(=O)(=O)C1c1ccc(Cl)cc1 (stereo not given) | 18.7% | –
33 | NC(=O)c1cc([N+](=O)[O-])cc([N+](=O)[O-])c1 | -6.53% | –
34 | NC(=O)CS(=O)C(c1ccccc1)c1ccccc1 (stereo not given) | -5.56% | –
35 | COc1cc(CC(C)N)cc(OC)c1OC (stereo not given) | -4.55% [at 116 µM] | –
36 | CCOC(=O)CC(SP(=S)(OC)OC)C(=O)OCC (stereo not given) | – | inactive
37 | CC(C)(C)NCC(O)c1cc(Cl)c(N)c(C(F)(F)F)c1 (stereo not given) | 15.6% | –
38 | CCN(CC)CCc1c[nH]c2ccccc12 | 5.73% [at 222 µM] | –
39 | CNCC(=O)c1ccc(O)c(O)c1 | 3.49% | –
40 | C[C@]12CC[C@@H]3c4ccc(OC(=O)N(CCCl)CCCl)cc4CC[C@H]3[C@@H]1CC[C@@H]2OP(=O)(O)O | -6.73% | –
